This is an account of results in PubChem BioAssay (NCI).

The structures appear in SMILES notation. The panel holds about 83,000 compounds, 20% with a hit somewhere; the sample as a whole holds those more often.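 How to read the values: 0–100, growth inhibition (40 = 60% inhibited); 0, no net growth; -100 to 0, cell death (-40 = 40% of starting cells died; -100 = all dead).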 A number with no mark means an inactive call. Active and inactive are the calls of the source. The calls were made as follows: active = growth percent below 10; inactive = the rest.

Common to all, as to experiment: NCI-60 one-dose screen, 48 h (100 = growth as untreated, 0 = no growth, -100 = all killed)
What all share (settings): 10 µM unless noted

Assay [1] relates to RPMI-8226 leukemia.
For assay [2], the system named is OVCAR-8 ovarian.
Assay [3] relates to OVCAR-5 ovarian.
Assay [4] deals with OVCAR-4 ovarian.
Assay [5] has as its system SK-OV-3 ovarian.
The subject of assay [6] is OVCAR-3 ovarian.
Assay [7] has as its system HS 578T breast.
In assay [8] the test system is NCI/ADR-RES ovarian.
Assay [9] concerns T-47D breast.
Assay [10] concerns BT-549 breast.
Assay [11] has as its system MDA-MB-435 melanoma.
For assay [12], the system named is SW-620 colon.
Assay [13] has as its system MCF7 breast.
The subject of assay [14] is HCT-116 colon.
The subject of assay [15] is KM12 colon.
Assay [16] has as its system HCC-2998 colon.

For the molecule `O=C(Nc1nc(-c2ccc(Cl)cc2)cs1)c1cc(O)c(O)c(O)c1`, the growth in [1] is 17.1%; in assay [2] it was 15.5%; in [3] it was 62.6%; in [4] it was 27.8%; in assay [5], 43.4%; in assay [6], 40.1%. Also, the growth in [7] was 61.9%; in [8] it was 13.6%; in assay [9], 25.4%; in [10], 24.6%; in assay [11], 41%; in assay [12], 25.3%. The growth in assay [13] is 28.3%; in [14], 17.7%; in assay [15], 51.3%.
In the case of `Cc1cc2c(cc1[N+](=O)[O-])NC(CNC(C)C)CC2` (configuration not stated), the growth in assay [1] is 105%; in assay [2] it was 115%; in assay [3], 88.7%; in [4], 95.1%; in assay [5], 99.7%; in assay [6], 96.6%. Besides, the growth in assay [7] is 124%; in assay [8] it was 95.1%; in [9], 86.3%; in [10], 102%; in assay [11], 107%; in assay [12], 111%. Also, the growth in assay [13] is 105%; in assay [14] it was 96.2%; in [16], 86.6%; in assay [15] it was 107%.
Take `CCCCN(CCCC)CCCOC(=O)c1ccc(N)cc1`: the growth in assay [1] is 68%; in assay [2], 73%; in [3] it was 97%; in assay [4] it was 84.2%; in [5], 83.3%; in assay [6], 102%. Moreover, the growth was 82.2% in assay [7]; 94.2% in assay [8]; 88% in [9]; 82.4% in assay [10]; -3.25% (active) in [11]; 74.6% in [12]. The results for the growth in assay [14], in [16] and in assay [15] were 58.4%, 87.6% and 103%, respectively.
For the molecule `CCOC(=O)C1=C(C)N2C(=NC3=C(CCC/C3=C\c3ccc(Cl)cc3)C2c2ccc(Cl)cc2)S1` (configuration not stated), the growth in assay [1] is -19.1% (active); in assay [2], 23%; in [3], 78.1%; in [4] it was 48.3%; in assay [5], 47%; in assay [6] it was -29.2% (active). For the same molecule, the growth in assay [7] was 51.7%; in [8], 39.4%; in [9], 25.3%; in [10], -44.5% (active); in [11], -14% (active); in assay [12], -59.8% (active). Moreover, the growth in assay [13] was -43.7% (active); in assay [14], -100% (active); in assay [16], -100% (active); in assay [15], -73.3% (active).
As to `CCC1=C(c2ccc(OC)cc2)C(C)(C)Oc2cc(O)c(CN3CCCC3)cc21`, the growth was 57.5% in assay [1]; 95.4% in assay [2]; 81.9% in [3]; 99.3% in assay [4]; 89.2% in [5]; 83.4% in [6]. Besides, the growth was 86% in [7]; 84.6% in assay [8]; 68.2% in [9]; 65.7% in assay [10]; 70.9% in assay [11]; 89.7% in assay [12]. Further, the growth in assay [13] is 89.7%; in [14], 46.9%; in assay [16], 18.1%; in [15], 81.1%.
On to `O=c1c(O)cccn1CCCNCCCN(CCCn1cccc(O)c1=O)CCCn1cccc(O)c1=O`, for which the growth was 131% in [1]; 114% in assay [2]; 94.7% in assay [3]; 101% in assay [4]; 97.3% in assay [5]; 103% in assay [6]. Also, the growth is 120% in [7]; 101% in assay [8]; 101% in assay [9]; 113% in assay [10]; 104% in [11]; 99.1% in assay [12]. Besides, the growth was 104% in [13], 108% in [14], 101% in [16] and 106% in assay [15].
On to `O=C(Nc1cccc([N+](=O)[O-])c1)c1cccc(C(=O)Nc2cccc([N+](=O)[O-])c2)c1`, for which the growth was 65.9% in [1]; 28.6% in assay [2]; 95.6% in [3]; 56.9% in assay [4]; 68.6% in [5]; 71.1% in assay [6]. In addition, the growth was 9.17% (active) in [7]; 62.2% in assay [8]; 68.4% in [9]; -4.34% (active) in [10]; 83.1% in assay [11]; 92.8% in [12]. The growth is 68.3% in assay [13], 78.4% in assay [14], 88.2% in assay [16] and 87.6% in assay [15].
On to `COc1cc2c(c(OC)c1OC)CCc1cnoc1-2`, for which the growth in assay [1] is 98.1%; in [2], 102%; in [3], 91.9%; in assay [4], 95%; in assay [5], 109%; in [6], 116%. Also, the growth was 106% in [7]; 94.3% in assay [8]; 97.7% in assay [9]; 101% in assay [10]; 103% in assay [11]; 114% in assay [12]. The growth in assay [13] is 104%; in [14], 176%; in assay [16], 90.1%; in assay [15] it was 106%.
On to `COc1cccc2c1C(=O)c1c(O)c3c(c(O)c1C2=O)C[C@@](O)(/C(C)=N/NC(=O)c1cccc([N+](=O)[O-])c1)C[C@@H]3OC1CC(N)C(O)C(C)O1` (some centres not stated), for which the growth in [1] is -55.6% (active); in [2] it was -6.79% (active); in assay [3], -9.12% (active); in assay [4] it was -17.3% (active); in [5], -29.7% (active); in assay [6], -40.7% (active). The growth was -12.3% (active) in assay [7]; 58.3% in [8]; -28.9% (active) in assay [9]; -14.9% (active) in assay [10]; -34.3% (active) in assay [11]; -43.5% (active) in assay [12]. Further, the growth in [13] is -8.97% (active); in assay [14] it was -53.8% (active); in assay [16] it was -58.2% (active); in [15], -39.2% (active).
